# Epigenetic derep: derepresses silenced GFP reporter in murine cells; murine LDR cells, GFP reporter derepression, 30 h; Potency, µM (doses to about 53.9 µM), for inactives: at the highest dose GFP activation, actives largely listed as activators; 280,000 compounds, 0.2% hits; AID 1865; further: % of control where 0% means no effect; nearly all actives have a fitted effect of over 60% in size
#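 Derepression of a silenced CMV-GFP reporter in murine LDR cells is scored by enumerating GFP-positive cells with a laser-scanning microplate cytometer after 30 hours of treatment at 37 C.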
# HttQ103 aggreg: reduces HttQ103-GFP aggregates in PC12 cells; 220,000 compounds, 1.1% hits; Potency, µM (doses to about 46.1 µM), for the others: at the top dose activity change, negative = inhibition, actives largely listed as inhibitors; PC12 HttQ103-GFP aggregates, Acumen cytometry, 40 h; AID 1688; further: on the % scale 0 is the no-effect control and ±100 the full control effect; nearly all actives have a fitted effect of over 60% in size
#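 Multiplexed with ATP-based cell death, this channel scores GFP aggregates in PC12 cells expressing inducible HTTex1-Q103-GFP. Induction used 100 nM tebufenozide; compounds were tested in concentration series.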
# NPSR antagonist: neuropeptide S receptor (human) antagonism, cAMP. Q6W5P4. CHO-NPSR cells, cAMP TR-FRET, antagonist mode. Potency, µM (highest dose often 38.3 µM), for the others: at the highest dose activity change, negative = inhibition, hits mostly inhibitors. 220,000 compounds, 1% hits. AID 1461; further: on the % scale 0 is the no-effect control and ±100 the full control effect; nearly all actives have a fitted effect of over 50% in size
# Target sequence (Q6W5P4 whole entry, looked up): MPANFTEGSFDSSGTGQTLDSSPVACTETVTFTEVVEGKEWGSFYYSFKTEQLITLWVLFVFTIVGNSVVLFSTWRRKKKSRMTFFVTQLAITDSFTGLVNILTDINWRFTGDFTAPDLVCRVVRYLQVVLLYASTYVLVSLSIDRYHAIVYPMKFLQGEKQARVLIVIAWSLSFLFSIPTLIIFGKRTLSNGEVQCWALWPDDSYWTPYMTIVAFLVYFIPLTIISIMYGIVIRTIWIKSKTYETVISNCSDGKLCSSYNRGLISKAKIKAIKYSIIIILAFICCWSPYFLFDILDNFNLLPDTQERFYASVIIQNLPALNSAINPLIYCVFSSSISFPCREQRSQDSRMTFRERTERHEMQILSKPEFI
# HTT cytoprotect: protects HTT-Q103 PC12 cells, measured by ATP | PC12 HTT-Q103 induced, cytoprotection, ATP luminescence, 40 h | Potency, µM (doses to about 56.4 µM), without a hit: cytoprotection (ATP increase), usual class: activators | 230,000 compounds, 0.14% hits | AID 1471; further: % of control where 0% means no effect; nearly all actives have a fitted effect of over 45% in size
#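 Quantitative HTS on tebufenozide-induced (100 nM) PC12 cells expressing HTTQ103 exon 1–GFP; compounds tested as a concentration series; survival measured via cellular ATP.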
# Lamin A splicing: LMNA splicing modulation; HeLa LMNA splicing GFP/RFP minigene ratio, 48 h; Potency, µM (titrated, usually from 46.1 µM), for the others: at the highest dose ratio change, negative = inhibition, actives largely listed as inhibitors; 200,000 compounds, 0.01% hits; AID 1487; active means well fitted inhibition curve with a large enough effect in the signal ratio, with a control signal flat, not every such curve was filed as active; inconclusive means small, poorly fitted or top-dose-only effect, or effect the other way, or a change in a side signal; the % refers to the signal ratio; further: on the % scale 0 is the no-effect control and ±100 the full control effect
#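 S3 HeLa cells stably expressing lamin A-EGFP splicing minigene plus DsRed2, 600 cells/well, 48 h compound exposure at 37C. Laser-scanning cytometry; analysed as GFP (500-530 nm)/RFP (575-640 nm) total intensity ratio; 0.5% DMSO vehicle.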
# Numbers without * were called inactive; ? = inconclusive; . = no result shown; ! = not active in a repeat; [ ] = dose if it differs, or a comment. The list is not random: actives were taken first. Their share in the collection is about 1.5%. Unless noted, the call rests on the fitted dose curve; in most records, active means well fitted curve in the direction sought with a large enough effect; inconclusive means small, poorly fitted or top-dose-only effect, or another doubt; inactive means no such curve, though single readings can be large; an effect the other way counts as inactive or inconclusive. Potency means the concentration at half of the fitted maximal effect.
SMILES,Epigenetic derep,HttQ103 aggreg,NPSR antagonist,HTT cytoprotect,Lamin A splicing
O=[N+]([O-])c1cc2oc3c(c2c(C=NCc2ccccc2)c1O)CCCC3,0.0%,26.3%,10µM*,10.9%[10 µM],?
Cc1ccc(C)c(-n2c3nc(=O)[nH]c(=O)c-3cc3cc([N+](=O)[O-])ccc32)c1,0.9%,3.6%,-16.5%,-52.3%[10 µM],11.2µM*
CC(=O)c1ccc(N/N=C(/C(N)=O)C2=NC(C)(C)Cc3ccccc32)cc1,-0.6%,11.2µM*,-12.6%,-20.8%[10 µM],?
Cc1ccc(Cn2cc(SCC(=O)Nc3nccs3)c3ccccc32)cc1,2.3%,8.5%,10µM*,-37.2%[10 µM],-4.6%
Cc1oc2ncn(C)c(=O)c2c1C(=O)NCCCN1CCCC(C)C1 (configuration not stated),-1.3%,.,.,.,8.3%[46 µM]
COC(=O)c1cc(Cl)ccc1NC(=O)Cn1c(C)cc(C)c(C#N)c1=O,3.5%,.,.,.,.
O=S(=O)(Nc1cccc2cccnc12)c1ccc(S(=O)(=O)N2CCCC2)cc1,-1.0%,0.794µM*,?,0.1%[10 µM],-23.9%
COC(=O)c1oc2ccc(OC)cc2c1N,-2.3%,2.82µM*,13.2%,-94.3%[10 µM],1.6%
Cc1cc(C(=O)CSc2nc(N)cc(=O)[nH]2)c(C)n1CCc1ccc(F)cc1,-0.2%,?,-21.0%[46.1 µM],-47.6%,?
CCCC[n+]1ccn(-c2nc3ccccc3nc2[N-]S(=O)(=O)c2cccs2)c1,10µM*,-23.4%[9.22 µM],9.8%,-35.3%[10 µM],.
CCN(CC)C[C@@H](O)c1ccc2ccc3ccccc3c2c1,.,.,.,11.5%[10 µM],.
COc1ccc(-c2ccc(CNc3ccc4[nH]c(=O)[nH]c4c3)o2)cc1Cl,-3.2%,.,.,.,?
CCOC(=O)/C(=C\C=C1/Sc2ccccc2N1CC)C(C)=O,15.8µM*,-10.4%,-16.7%,-6.5%[10 µM],10.0%
COc1ccc(-c2nn(-c3ccccc3)cc2C(=O)n2nnc3ccccc32)cc1,-2.0%,-14.9%,10µM*,11.7%,1.2%
CCN(CC)CCCNC(=O)C1c2ccccc2C(=O)N(CCOC)C1c1ccc(F)cc1 (configuration not stated),-0.2%,3.0%,-13.6%,28.5%,.
Cc1ccc(CS(=O)(=O)Cc2ccc(C(=O)NCCc3ccc(Cl)cc3)o2)cc1,1.2%,.,.,.,?
CC(=O)c1ccc(NC(=O)CSc2nnc(Cn3cnc4ccccc43)o2)cc1,0.2%,-2.5%[9.22 µM],-8.8%,2.1%[10 µM],20.9%[46 µM]
CCC(=NCCc1c(C)[nH]c2ccc(OC(F)(F)F)cc12)C1=C(O)CC(c2ccccc2)CC1=O (configuration not stated),-1.2%,-16.8%,10µM*,-63.0%,.
COc1cccc(N2CCN(c3ncnc4c3[nH]c3ccc(F)cc34)CC2C)c1 (configuration not stated),3.1%,6.31µM*,2.51µM*,-125.8%,?
CCOC(=O)/C(C#N)=C\C=C1C=CN(C)C=C1,12.4%,-4.0%,12.6µM*,-35.1%,14.6%
CN1CC(c2ccccc2)C2(SC(=S)N(Cc3ccco3)C2=O)C12C(=O)Nc1ccccc12 (configuration not stated),-0.5%,?,10µM*,-2.4%,?
O=C1N/C(=N\N=C\c2cccnc2)SC1Cc1ccc(SC(F)F)cc1 (configuration not stated),3.6%,5.62µM*,?,-68.1%[10 µM],?
O=C(Nc1cccnc1)Nc1ccccc1Cl,3.8%,.,-19.2%[46.1 µM],0.794µM*,-10.5%
Cc1ccc2nc(COc3ccccc3NC(=O)c3ccc(F)cc3)cc(=O)n2c1,-2.8%,.,.,.,?
COc1ccc(-c2cc(C(=O)N/N=C/c3ccc(O)cc3)[nH]n2)cc1,-0.1%,.,.,.,.
SMILES,Epigenetic derep,HttQ103 aggreg,NPSR antagonist,HTT cytoprotect,Lamin A splicing
Cc1ccc(/C=C(\C#N)C(=O)Nc2ccc(Br)cc2)o1,22.4µM*,.,.,.,.
CN1CC=C2C(C#N)=C(N)C(C#N)(C#N)[C@H](c3cccc(Cl)c3)C2C1 (some centres not stated),0.7%,11.4%,-14.7%[46.1 µM],5.0%,-8.7%
CC(C)c1ccc(-c2nc(N3CCCCC3)[nH]c(=O)c2C#N)cc1,-1.1%,-1.9%,-0.5%[46.1 µM],6.0%[10 µM],-7.4%
CCCCCCCCCCCCCCCCCC(=O)NCCc1ccc(O)c(O)c1,11.2µM*,.,.,-11.3%,.
Cc1csc(NC(=O)CSc2nc3ccccc3s2)n1,-0.1%,-9.9%,-9.0%[46.1 µM],10.6%[10 µM],-0.5%
CCOc1ccccc1C(=O)N1c2ccccc2Sc2ccccc21,-0.2%,15.8µM*,-10.8%[46.1 µM],?,7.6%
NC(C(=O)O)c1ccc(P(=O)(O)O)cc1 (configuration not stated),2.1%,.,.,4.7%,.
C[C@@]12CC[C@@H]3[C@@H](CC[C@H]4C[C@@H](O)CC[C@]43C)[C@H]1CC[C@@H]2c1cc(C(F)(F)F)n[nH]1,.,.,.,-6.0%[10 µM],.
O=C(CSc1ccc(-c2cccs2)nn1)Nc1cccc(F)c1,9.5%,.,.,.,.
CCOC(=O)C(CCc1ccccc1)NC(C)C(=O)N1Cc2cc(OC)c(OC)cc2CC1C(=O)O (configuration not stated),.,11.0%,.,20.0%,.
CC1CCC(C(C)C)C(OC(=O)Cn2c(-c3ccccc3)[n+](C)c3ccccc32)C1 (configuration not stated),-1.8%,11.2µM*,?,-48.8%[10 µM],?
Cc1oc2c(c1C(=O)c1ccc(Cl)cc1)C(=O)C(=O)c1ccccc1-2,-1.6%,?,?,-109.4%,?
Cc1nc(-c2ccc(Cl)cc2)sc1CCNC(=O)c1ccc(C(F)(F)F)cc1,-1.7%,.,.,.,?
Cc1cccc(-n2ncc3c(NCc4cccs4)ncnc32)c1,6.9%,11.2µM*,-19.2%[46.1 µM],-28.6%,?
COc1cc([N+](=O)[O-])cc(/C=N/NC(=O)c2ccc(NC(=O)c3ccc(C)cc3)cc2)c1O,5.7%[10.1 µM],?,-1.2%,-75.3%,.
COc1cc2c(cc1OC)CN(Cc1nc3ccsc3c(=O)[nH]1)CC2,-11.8%,3.98µM*,-5.6%[46.1 µM],23.5%[10 µM],1.9%
CCCCOc1ccc(C(=O)NCCc2sc(-c3cccc(F)c3)nc2C)cc1,6.1%,.,.,.,-13.9%[46 µM]
Oc1ccc(CN2CCCCC2)c2cccnc12,?,-0.3%[1.84 µM],-11.1%[46.1 µM],-16.0%[1.9 µM],?
Cc1cccc(Cn2cc(SCC(=O)Nc3nccs3)c3ccccc32)c1,0.8%,2.7%,?,13.4%[10 µM],-4.0%
Nc1c(C(=O)Nc2ccc(F)c(F)c2)sc2nc(-c3ccncc3)ccc12,4.2%,.,.,.,.
Cc1cc(C)c[n+](C2=C([O-])c3ccccc3C(=O)/C2=N\S(=O)(=O)c2cccs2)c1,7.4%,-11.0%,18.9%,-6.2%[1.9 µM],?
CCOc1ccc(NC(=O)CN2CCN(CC(=O)Nc3ccc(N(CC)CC)cc3)CC2)cc1,0.0%,.,.,.,12.3%[46 µM]
Cc1nn(C(C)(C)C)c(OC(=O)c2cccs2)c1S(=O)(=O)c1ccccc1,0.0%,12.6µM*,-22.9%[46.1 µM],-16.5%[0.074 µM],-20.8%
CCN1C(C(=O)c2ccccc2)=C(OC(=O)COc2ccc(C)cc2)c2ccccc2S1(=O)=O,0.0%,.,.,.,.
COc1cccc2c1cc1c(=O)n(CC(=O)N3CCN(c4cccc(C)c4)C(C)C3)nc(C)n12 (configuration not stated),0.0%,.,.,.,.
